Experimental data as given in paper PMC8384837, “Expanding the binding specificity for RNA recognition by a PUF domain”.
Residue numbers refer to the chain shown, from its start.

Columns and labels:
Assay in all cases: yeast three-hybrid, YBZ-1, SC-Leu-His + 0.5 mM 3-AT, 4 days
Settings in all cases: tags: N-Gal4 AD-HA kept; label: inside an RPR1-promoter hybrid RNA with tandem MS2 sites; ssRNA
PUM1 PUF domain R5-LNS = PUM1 PUF domain R5-LNS (Homo sapiens, UniProt Q14671 828-1176, C1007L;R1008N;Q1011S)
Outline: (§1)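 The interaction score is the log change in how often each variant appears, from input to selection. Frequencies came from PCR-amplified, Illumina-sequenced repeat regions of Pumilio-1 PUF domain libraries grown in strain YBZ-1 (LexA–MS2 coat fusion, HIS3 reporter) alongside matching RNA elements. Input plates were SC-Leu and selection plates were SC-Leu-His + 0.5 mM 3-AT, each for four days, and the log2 calculation used a pseudocount of 1 where a variant was absent.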

PUM1 PUF domain R1-QLR = PUM1 PUF domain R1-QLR (Homo sapiens, UniProt Q14671 828-1176, S863Q;R864L;Q867R)
Outline: as §1

PUM1 PUF domain R6-LFA = target: T1, PUM1 PUF domain R6-LFA (Homo sapiens, UniProt Q14671 828-1176, N1043L;Y1044F;Q1047A)
T1 sequence: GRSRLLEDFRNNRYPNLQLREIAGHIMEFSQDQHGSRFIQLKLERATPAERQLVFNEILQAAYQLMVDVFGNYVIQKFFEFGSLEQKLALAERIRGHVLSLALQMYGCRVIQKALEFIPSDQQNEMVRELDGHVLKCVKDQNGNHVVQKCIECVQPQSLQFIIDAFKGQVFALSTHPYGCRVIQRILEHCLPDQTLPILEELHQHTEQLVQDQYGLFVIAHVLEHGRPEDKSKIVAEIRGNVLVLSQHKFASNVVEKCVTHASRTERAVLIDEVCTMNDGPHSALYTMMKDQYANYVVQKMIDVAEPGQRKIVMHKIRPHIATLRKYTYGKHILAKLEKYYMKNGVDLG
Outline: as §1

PUM1 PUF domain R8-RFD = PUM1 PUF domain R8-RFD (Homo sapiens, UniProt Q14671 828-1176, N1122R;Y1123F;Q1126D)
Outline: as §1

PUM1 PUF domain R8-KHR = PUM1 PUF domain R8-KHR (Homo sapiens, UniProt Q14671 828-1176, N1122K;Y1123H;Q1126R)
Outline: as §1

PUM1 PUF domain R7-TRR = PUM1 PUF domain R7-TRR (Homo sapiens, UniProt Q14671 828-1176, S1079T;N1080R;E1083R)
Outline: as §1

PUM1 PUF domain R3-SNF = PUM1 PUF domain R3-SNF (Homo sapiens, UniProt Q14671 828-1176, C935S;R936N;Q939F)
Outline: as §1

PUM1 PUF domain R6-VWC = target: T2, PUM1 PUF domain R6-VWC (Homo sapiens, UniProt Q14671 828-1176, N1043V;Y1044W;Q1047C)
T2 sequence: T1 sequence with L216V, F217W, A220C
Outline: as §1

PUM1 PUF domain R5-LHC = PUM1 PUF domain R5-LHC (Homo sapiens, UniProt Q14671 828-1176, C1007L;R1008H;Q1011C)
Outline: as §1

PUM1 PUF domain R6-GFR = target: T3, PUM1 PUF domain R6-GFR (Homo sapiens, UniProt Q14671 828-1176, N1043G;Y1044F;Q1047R)
T3 sequence: T1 sequence with L216G, A220R
Outline: as §1

## GGCUAGAACUAGUGGAUCCCCCGGCGCCCGGCGGCUCGAGCCCGGGUAAGUGUUAAUAGUCUGCAUGCCGCCGGGCGCCAUGCCUGCAGGUCGACUCUAGAAAACAUG
PUM1 PUF domain R5-LNS
  binding signal: 4.81 log2 enrichment (interaction score)

## GGCUAGAACUAGUGGAUCCCCCGGCGCCCGGCGGCUCGAGCCCGGGUAAGUGUAAAUCGUCUGCAUGCCGCCGGGCGCCAUGCCUGCAGGUCGACUCUAGAAAACAUG
PUM1 PUF domain R1-QLR
  binding signal: 4.6 log2 enrichment (interaction score)

## GGCUAGAACUAGUGGAUCCCCCGGCGCCCGGCGGCUCGAGCCCGGGUAAGUGAAAAUAGUCUGCAUGCCGCCGGGCGCCAUGCCUGCAGGUCGACUCUAGAAAACAUG
PUM1 PUF domain R6-LFA
  binding signal: 6.15 log2 enrichment (interaction score)

## GGCUAGAACUAGUGGAUCCCCCGGCGCCCGGCGGCUCGAGCCCGGGUAAGCGUAAAUAGUCUGCAUGCCGCCGGGCGCCAUGCCUGCAGGUCGACUCUAGAAAACAUG
PUM1 PUF domain R8-RFD
  binding signal: 4.38 log2 enrichment (interaction score)
PUM1 PUF domain R8-KHR
  binding signal: 6.43 log2 enrichment (interaction score)

## GGCUAGAACUAGUGGAUCCCCCGGCGCCCGGCGGCUCGAGCCCGGGUAAGUCUAAAUAGUCUGCAUGCCGCCGGGCGCCAUGCCUGCAGGUCGACUCUAGAAAACAUG
PUM1 PUF domain R7-TRR
  binding signal: 3.35 log2 enrichment (interaction score)

## GGCUAGAACUAGUGGAUCCCCCGGCGCCCGGCGGCUCGAGCCCGGGUAAGUGUAAAUAGUCUGCAUGCCGCCGGGCGCCAUGCCUGCAGGUCGACUCUAGAAAACAUG
PUM1 PUF domain R3-SNF
  binding signal: 2.65 log2 enrichment (interaction score)
PUM1 PUF domain R6-VWC
  binding signal: 3.32 log2 enrichment (interaction score)
PUM1 PUF domain R5-LHC
  binding signal: 2.44 log2 enrichment (interaction score)
PUM1 PUF domain R6-GFR
  binding signal: 4.38 log2 enrichment (interaction score)
PUM1 PUF domain R8-KHR
  binding signal: 2.92 log2 enrichment (interaction score)

## GGCUAGAACUAGUGGAUCCCCCGGCGCCCGGCGGCUCGAGCCCGGGUAAGUGCAAAUAGUCUGCAUGCCGCCGGGCGCCAUGCCUGCAGGUCGACUCUAGAAAACAUG
PUM1 PUF domain R6-GFR
  binding signal: 6.98 log2 enrichment (interaction score)
